PubChem BioAssay AID1272365 (Small Molecule Screening Facility, UW Madison, 2018)
Values joined by “and” are separate entries in the source; they are usually repeats but may differ in a detail not shown here. Equal entries are not always repeated. Among all 430,000 compounds or so, about 2,600 (0.6%) were called active. Rule as the data show it: active = inhibition mostly above about 37% (no sharp cut-off); inactive = mostly below about 20%. Shown is part of a subset that was picked to be rich in actives.

System: PriA–SSB C-terminal tail interaction (Klebsiella pneumoniae)
Assay: blocks PriA binding to SSB C-terminal tail, primary screen, biochemical, AlphaScreen (AID 1272365);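 as to inhibition: plate controls were negative control peptide for no effect and reference peptide for full effect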
Conditions: AlphaScreen SSBct-PriA binding, biotinylated peptide; at 33 µM, stronger effect = higher value

Row | SMILES | inhibition
1 | O=C(c1cccc(Oc2ncccn2)c1)N1CCCC1 | -8% (inactive)
2 | COCCN1CCCc2ccc(NC(=O)c3ccc(OC)cc3)cc21 | 45% (inactive)
3 | CSCC(C)(O)CNS(=O)(=O)c1cccc2ccccc12 (centres undefined) | -6% (inactive)
4 | O=C(CSc1ccc(-c2cccnc2)nn1)NCCc1ccccc1 | -2% (inactive)
5 | CC(C)c1cc(=O)n(CC(=O)Nc2ccccc2C#N)cn1 | -2% (inactive)
6 | CCCCc1ccc(Nc2c(C(=O)N3CCSCC3)cnc3nc(C)ccc23)cc1 | -6% (inactive)
7 | Cc1nn(-c2ccc(Nc3ccc(NC(=O)COc4ccccc4)cc3)nn2)c(C)c1C | -7% (inactive)
8 | CC(C)C(=NNc1ccccc1[N+](=O)[O-])c1ccccc1 | 64.3% (active)
9 | CN1CCN(C(=O)c2ccc(-c3ccc(Br)cc3)o2)CC1 | 39% (active) and 2.72% (inactive)
10 | COc1ccc(OCc2nc(-c3ccccn3)n[nH]2)cc1 | 101% (active)
11 | O=C(COC(=O)c1cccc(I)c1)c1ccc(-n2nncc2-c2ccccc2)cc1 | -4% (inactive)
12 | Cc1nc(-c2cccs2)sc1CNC(=O)c1ccc(=O)[nH]c1 | 5% (inactive)
13 | Cn1c(=O)c2nc(SCC(=O)Nc3ccc(F)c([N+](=O)[O-])c3)n(C)c2n(C)c1=O | -5% (inactive)
14 | COc1ccc(C(=O)CC(SCCO)c2ccc(F)cc2)cc1OC (centres undefined) | -1% (inactive)
15 | CS(=O)(=O)N1CCC[C@H]1C(=O)Nc1nc(-c2ccccn2)cs1 | 75% (active)
16 | COc1ncc(NC(=O)c2snnc2C)cn1 | 1% (inactive)
17 | O=C(NCCCn1ncccc1=O)c1cccc(C(F)(F)F)c1 | -10% (inactive)
18 | CCCN1CCCc2cc(CCNC(=O)CCC3CCCC3)ccc21 | 63% (active)
19 | Cc1ccc(-c2csc(NC(=O)[C@H](C(C)C)N3C(=O)c4ccccc4C3=O)n2)cc1 | -1% (inactive)
20 | Brc1ccc(-c2nn[nH]n2)cc1 | -6.63% (inactive)
21 | Cc1cccc(N=C2NN=C(c3c[nH]c4ccccc34)CS2)c1 | 48.7% (active)
22 | CSc1cccc(-c2nnc(NC(=O)c3ccc(Cl)s3)o2)c1 | 11% (inactive) and 4% (inactive)
23 | CC(=O)[C@@H](C(=O)N(C)C)n1cnc2c(cnn2-c2cccc(Cl)c2)c1=O | -12% (inactive)
24 | CC(=NC1CCN(Cc2ccccc2)CC1)c1c(O)[nH]c(=O)[nH]c1=O | -3% (inactive)

Row | SMILES | inhibition
25 | Cc1cccc(NC(=O)Nc2ccc(Nc3ccc(-n4cccn4)nn3)cc2)c1C | 66% (active) and 33% (inactive)
26 | Cc1ccc(N2CCn3c2nc2c3c(=O)n(CCN3CCOCC3)c(=O)n2C)cc1Cl | 0% (inactive)
27 | CCn1ccnc1CN1CCN(C)CC1 | 0% (inactive)
28 | COc1ccc(/C=N\N=C2\NC(=O)C(CC(=O)NC(N)=O)S2)c(C(=O)O)c1OC (centres undefined) | -10% (inactive)
29 | Cn1cccc1-c1noc(CNC(=O)c2n[nH]c(=O)c3ccccc23)n1 | -3% (inactive)
30 | O=C(CNc1ccc2ccccc2c1)NN=Cc1ccc(C(=O)O)cc1 | 13.8% (inactive)
31 | CCC(C)c1ccccc1N1CC(C(=O)N2CCN(S(=O)(=O)c3ccc(F)cc3)CC2)CC1=O (centres undefined) | 44% (active)
32 | NC(=O)CSc1ccc2nnc(-c3ccccn3)n2n1 | 72% (active)
33 | Cc1cc(SCC(=O)Nc2ccc(OC(F)F)cc2)nc2ccccc12 | -2% (inactive) and -21% (inactive)
34 | CC(=O)OCC1OC(Oc2ccc(C(=O)/C=C/c3ccccc3)cc2)C(OC(C)=O)C(OC(C)=O)C1OC(C)=O (centres undefined) | 5% (inactive)
35 | CN1CCc2cc(C(CNC(=O)C(=O)Nc3ccccc3F)N(C)C)ccc21 (centres undefined) | 14% (inactive)
36 | C/C(=N\Nc1ccc(S(N)(=O)=O)cc1[N+](=O)[O-])c1cccs1 | inactive
37 | O=C(c1ccc(Br)o1)N1CCC(CSc2ccccn2)CC1 | 7% (inactive)
38 | CCOC(=O)c1sc(NC(=O)CSc2nnc(CNC(=O)c3ccc(Cl)cc3Cl)n2C)c(C(=O)OCC)c1C | 5% (inactive) and -12% (inactive)
39 | O=C(c1cc(Cl)sc1Cl)N(CC1CCCO1)c1nc2c(F)cc(F)cc2s1 (centres undefined) | -20% (inactive)
40 | CC(C)C1Nc2ccccc2C(=O)N1CC(=O)Nc1nc(-c2ccccn2)cs1 (centres undefined) | 94.5% (active)
41 | Cc1c(C(=O)NC(=S)NCc2cccnc2)oc2ccccc12 | -8.37% (inactive)
42 | CS(=O)(=O)c1ccc(-c2ccc(NS(=O)(=O)c3ccc4c(c3)CCCC4)cc2)nn1 | -11% (inactive)
43 | CN(C)CCCN(C(=O)c1ccc(S(=O)(=O)N2CCCc3ccccc32)cc1)c1nc2ccc(F)cc2s1 | 42% (active)
44 | CCSc1ccccc1C(=O)N1CCN(C(=O)C2CC2c2ccccc2)CC1 (centres undefined) | -7% (inactive)
45 | COc1ccc(-c2cc(C3CCN(c4ncccc4[N+](=O)[O-])CC3)[nH]n2)cc1 | 47.3% (active)
46 | COc1ccc(C(=O)Nc2ccc(S(C)(=O)=O)cc2)cc1 | -8% (inactive)
47 | Cc1cc([N+](=O)[O-])c(NC2CCCCC2)c([N+](=O)[O-])c1 | 80.5% (active)
48 | COc1ccccc1CCNC(=O)CSc1nnc2ccc(-c3cccnc3)nn12 | -8.11% (inactive) and 15% (inactive)

Row | SMILES | inhibition
49 | CS(=O)(=O)N1CCCC1C(=O)Nc1nc2c(F)cc(F)cc2s1 (centres undefined) | 5% (inactive)
50 | COc1ccccc1CCNC(=O)C(=O)NC[C@@H](c1ccco1)N1CCc2ccccc21 | 8% (inactive)
51 | O=S(=O)(NCC1(CO)CC1)c1cccc(Cl)c1 | -9% (inactive)
52 | Cc1cc(OCC(=O)NC2CCN(C)CC2)ccc1[N+](=O)[O-] | -23% (inactive)
53 | Brc1cccc(-c2nnc3n2CCC3)c1 | -16.1% (inactive)
54 | O=C(Nc1ccc([N+](=O)[O-])cc1Br)C12CC3CC(CC(C3)C1)C2 | -8% (inactive)
55 | COc1ccc(OC)c(C(=O)Nc2ccc3nc(N4CCN(C)CC4)sc3c2)c1 | 6% (inactive) and -21% (inactive)
56 | Nc1cncc2cccnc12 | -8% (inactive)
57 | CCCC(=O)OCC(=O)Nc1cc(Cl)ccc1[N+](=O)[O-] | 42.6% (active)
58 | O=C(NCCCn1ccnc1)c1cc(-c2ccccc2)on1 | 2.55% (inactive)
59 | O=C(NC[C@]1(O)CCc2ccccc21)c1ccccc1F | -14% (inactive)
60 | O=S(=O)(CCc1ccccc1)N1CCN(c2ccc(-c3ccccc3)nn2)CC1 | -3% (inactive)
61 | Oc1ccc(CN2CCCC2)c2cccnc12 | 106% (active)
62 | COC(=O)C1CCN(C(=O)CCc2csc3nc(-c4ccc(OC)cc4)cn23)CC1 | -11% (inactive)
63 | COC(=O)c1ccc2c(=O)n(CCCC(=O)NCc3cccs3)c(=S)[nH]c2c1 | -3% (inactive)
64 | O=C(c1ccc([N+](=O)[O-])o1)N1CCN(c2ncnc3c2nnn3-c2cccc(F)c2)CC1 | -10% (inactive)
65 | CCCCCCCCn1c(NS(=O)(=O)c2ccc(Cl)cc2)c(S(=O)(=O)c2ccccc2)c2nc3ccccc3nc21 | 49.6% (inactive)
66 | O=CN1CCN(C(=O)c2ccc(Br)o2)CC1 | -5.54% (inactive)
67 | Cc1ccc(-n2ncc3c(=O)[nH]c(-n4nc(C)cc4NC(=O)Cc4ccccc4)nc32)cc1 | -5% (inactive)
68 | Cc1nc(N2CCCC2)nc(C)c1NC(=O)c1cccc(Cl)c1 | -6% (inactive)
69 | O=C(CSc1ccc(-c2ccccn2)nn1)Nc1ccccc1 | 90.4% (active)
70 | COc1ccc(CCNC(=O)C(=O)Nc2ccc3c(c2)CCCN3C(=O)c2cccs2)cc1 | 1% (inactive)
71 | Cn1nc(CNS(=O)(=O)/C=C/c2ccccc2)c2c1CCCC2 | -3% (inactive)
72 | Cc1cc(=O)n(C)c(=O)n1CCCNc1ccccc1 | -14.1% (inactive)

Row | SMILES | inhibition
73 | Cn1cc(NC(=O)N2CCc3ccccc3C2)c2ccccc21 | -3% (inactive)
74 | CC(=O)NC(Cc1ccccc1)C(=O)NC1CCN(c2ncccc2[N+](=O)[O-])CC1 (centres undefined) | -3.58% (inactive)
75 | O=C(Nc1nccs1)C1CCCN1S(=O)(=O)c1cccc2cccnc12 (centres undefined) | -2.31% (inactive)
76 | COCCn1c(SCc2nc(-c3ccc(F)cc3)no2)nc2ccsc2c1=O | -36% (inactive)
77 | COc1ccc(N2CCN(C(=S)Nc3ccc(C(C)=O)cc3)CC2)cc1 | 5% (inactive)
78 | Cc1ccc2c(c1)C1CN(C)CCC1N2S(=O)(=O)c1ccc(Oc2ccc([N+](=O)[O-])cc2)cc1 (centres undefined) | 17.5% (inactive)
79 | C=CCn1c(C)cc(C2=NNC(=NCC)SC2)c1C | 29.4% (inactive)
80 | c1ccc(CN2CCC(N=C3NN=C(c4ccc5c(c4)OCCO5)CS3)CC2)cc1 | 49.7% (active)
81 | Cc1ccc(NC(=O)C2CCCN2S(=O)(=O)c2cccc3cccnc23)c(C)c1 (centres undefined) | -5.79% (inactive)
82 | O=C(c1ccc(N2CCCCC2)nn1)N(Cc1ccccc1)c1ccccn1 | -19% (inactive)
83 | CC(=NNC(=O)C(c1ccncc1)N1CCOCC1)c1ccc(Br)cc1 (centres undefined) | 1.79% (inactive)
84 | Cc1ccc(NC(=O)COC(=O)CCc2nc3ccccc3n2-c2ccccc2)c(C)c1 | 4.81% (inactive)
85 | COc1ccc2c(c1)C(C)=CC(C)(C)N2C(=O)Nc1ccccc1 | 38.4% (active)
86 | O=C(COc1ccccc1)N1CCN(c2ccc(-c3ccco3)nn2)CC1 | -12% (inactive)
87 | O=S(=O)(Nc1ccc2[nH]ncc2c1)c1ccccc1Cl | 1.19% (inactive)
88 | O=C(Nc1nc2ccccc2s1)C(=O)NC1CC1 | 3% (inactive)
89 | CCn1cc(NC(=O)N2CCCc3ccccc32)c2ccccc21 | 2% (inactive)
90 | COc1cc(NC(=O)CSc2nccn3nc(-c4ccc(Cl)cc4)cc23)cc(OC)c1 | 3% (inactive)
91 | O=C(Nc1nc(CCC(=O)N2CCN(c3ncccn3)CC2)cs1)NC1CCCCC1 | -9% (inactive)
92 | CC(C)(C)NC(=O)COC(=O)c1cc(Cl)ccc1[N+](=O)[O-] | 6.97% (inactive)
93 | OCc1cccc2cccnc12 | 41.4% (inactive)
94 | CC(=O)Nc1ccc(C(=O)N2CCc3nc4ccc(Cl)cn4c(=O)c3C2)cc1 | -7% (inactive)
